# From the supplement of paper PMC8728848
# Shown is part of a subset that was picked to be rich in the strongest signals.
# B1: PhypaEULS3 (Physcomitrella patens) (protein)
# chain: MLPVRLHCKADPNFNLAAVPGQGPVMVPFSPNDDFQVWYKDVTMSTRVKDETGSSAFSLINKATGQALRHAPEDLAQCLLADYDSNALDQTVLWTMSEDMGQGYCCIRLASQITRNLDVFRGDKKSGGVKEGSPVITFAWKKQDNQIWKMITAILEQKLISEEDLNSAVDHHHHHH
# Tests used:
# Assay in all cases: glycan array binding signal (z-score within array); higher = stronger binding
# Settings in all cases: glycan notation: IUPAC condensed, linker removed
# [1] = biological target: Fuc(a1-2)Gal(b1-4)GlcNAc(b1-3)Gal(b1-4)GlcNAc(b1-2)Man(a1-3)[Fuc(a1-2)Gal(b1-4)GlcNAc(b1-3)Gal(b1-4)GlcNAc(b1-2)Man(a1-6)]Man(b1-4)GlcNAc(b1-4)GlcNAc
# Summary of the method: (§1)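 The Consortium for Functional Glycomics database supplied 3228 glycan arrays, of which those lacking an available protein sequence were dropped. The binding signal, a within-array Z-score, was averaged across arrays of the same protein sequence and across linkers. Negative scores can be read as non-binding.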
# [2] = biological target: Fuc(a1-2)Gal3S(b1-4)GlcNAc
# Summary of the method: as §1
# [3] = biological target: Fuc(a1-2)Gal6S(b1-3)GlcNAc6S
# Summary of the method: as §1
# [4] = biological target: Fuc(a1-2)[GalNAc(a1-3)]Gal(b1-3)GlcNAc(b1-6)GalNAc
# Summary of the method: as §1
# [5] = biological target: Fuc(a1-3)[Gal(b1-4)]GlcNAc(b1-6)[Gal(b1-3)GlcNAc(b1-3)]Gal(b1-4)Glc
# Summary of the method: as §1
# [6] = biological target: Fuc(a1-3)[Gal(b1-4)]GlcNAc6S
# Summary of the method: as §1
# [7] = biological target: Gal(a1-3)Gal(b1-3)GlcNAc(b1-6)GalNAc
# Summary of the method: as §1
# [8] = biological target: Gal(a1-3)Gal(b1-4)GlcNAc(b1-3)GalNAc
# Summary of the method: as §1
# Gal(b1-3)GlcNAc(b1-2)Man = biological target: Gal(b1-3)GlcNAc(b1-2)Man
# Summary of the method: as §1
# [9] = biological target: Gal(b1-3)GlcNAc(b1-6)Gal(b1-4)GlcNAc
# Summary of the method: as §1
# Gal(b1-3)GlcNAc6S = biological target: Gal(b1-3)GlcNAc6S
# Summary of the method: as §1
# [10] = biological target: Gal(b1-3)[Neu5Ac(a2-6)]GalNAc
# Summary of the method: as §1
# Gal(b1-4)Glc6S = biological target: Gal(b1-4)Glc6S
# Summary of the method: as §1
# Gal(b1-4)GlcNAc(b1-2)Man = biological target: Gal(b1-4)GlcNAc(b1-2)Man
# Summary of the method: as §1
# [11] = biological target: Gal(b1-4)GlcNAc(b1-2)[Gal(b1-4)GlcNAc(b1-6)]Man(a1-6)[GlcNAc(b1-4)][Gal(b1-4)GlcNAc(b1-2)Man(a1-3)]Man(b1-4)GlcNAc(b1-4)GlcNAc
# Summary of the method: as §1
# [12] = biological target: Gal(b1-4)GlcNAc(b1-3)Gal(b1-3)GalNAc
# Summary of the method: as §1
# [13] = biological target: Gal(b1-4)GlcNAc(b1-3)Gal(b1-4)GlcNAc(b1-3)Gal(b1-4)GlcNAc(b1-3)Gal(b1-4)GlcNAc(b1-2)Man(a1-3)[Gal(b1-4)GlcNAc(b1-3)Gal(b1-4)GlcNAc(b1-3)Gal(b1-4)GlcNAc(b1-3)Gal(b1-4)GlcNAc(b1-2)Man(a1-6)]Man(b1-4)GlcNAc(b1-4)[Fuc(a1-6)]GlcNAc
# Summary of the method: as §1
# [14] = biological target: Gal3S(b1-4)[Fuc(a1-3)]Glc6S
# Summary of the method: as §1
# [15] = biological target: Gal3S(b1-4)[Fuc(a1-3)]GlcNAc6S
# Summary of the method: as §1
# Gal4S6S(b1-4)GlcNAc = biological target: Gal4S6S(b1-4)GlcNAc
# Summary of the method: as §1
# Gal6S(b1-3)GlcNAc6S = biological target: Gal6S(b1-3)GlcNAc6S
# Summary of the method: as §1
# [16] = biological target: GalNAc3S(b1-4)[Fuc(a1-3)]GlcNAc
# Summary of the method: as §1
# GalNAc4S6S(b1-4)GlcNAc = biological target: GalNAc4S6S(b1-4)GlcNAc
# Summary of the method: as §1
# Glc(a1-4)Glc = biological target: Glc(a1-4)Glc
# Summary of the method: as §1
# Glc(b1-6)Glc = biological target: Glc(b1-6)Glc
# Summary of the method: as §1
# GlcA(b1-3)Gal = biological target: GlcA(b1-3)Gal
# Summary of the method: as §1
# [17] = biological target: GlcNAc(a1-4)Gal(b1-4)GalNAc
# Summary of the method: as §1
# [18] = biological target: GlcNAc6S(b1-3)Gal(b1-4)GlcNAc
# Summary of the method: as §1
# Kdn(a2-6)Gal(b1-4)GlcNAc = biological target: Kdn(a2-6)Gal(b1-4)GlcNAc
# Summary of the method: as §1
# [19] = biological target: Man(a1-2)Man(a1-2)Man(a1-6)[Man(a1-3)]Man
# Summary of the method: as §1
# [20] = biological target: Man(a1-2)Man(a1-3)[Man(a1-2)Man(a1-6)]Man(a1-6)[Man(a1-2)Man(a1-2)Man(a1-3)]Man
# Summary of the method: as §1
# [21] = biological target: Man(a1-2)Man(a1-6)[Man(a1-3)]Man(a1-6)[Man(a1-2)Man(a1-2)Man(a1-3)]Man(b1-4)GlcNAc(b1-4)GlcNAc
# Summary of the method: as §1
# [22] = biological target: Man(a1-3)[Man(a1-6)]Man(a1-6)[Man(a1-3)]Man(b1-4)GlcNAc(b1-4)GlcNAc
# Summary of the method: as §1
# [23] = biological target: Man(a1-3)[Man(a1-6)]Man(b1-4)GlcNAc(b1-4)GlcNAc
# Summary of the method: as §1
# [24] = biological target: Neu5Ac(a2-3)Gal(b1-3)GlcNAc(b1-2)Man
# Summary of the method: as §1
# [25] = biological target: Neu5Ac(a2-3)Gal(b1-3)[GlcNAc(b1-6)]GalNAc
# Summary of the method: as §1
# [26] = biological target: Neu5Ac(a2-3)Gal(b1-3)]Neu5Ac(a2-3)Gal(b1-4)]GlcNAc
# Summary of the method: as §1
# [27] = biological target: Neu5Ac(a2-3)Gal(b1-4)GlcNAc(b1-3)Gal(b1-4)GlcNAc(b1-3)Gal(b1-4)GlcNAc
# Summary of the method: as §1
# [28] = biological target: Neu5Ac(a2-3)Gal(b1-4)GlcNAc(b1-6)GalNAc
# Summary of the method: as §1
# Neu5Ac(a2-3)GalNAc = biological target: Neu5Ac(a2-3)GalNAc
# Summary of the method: as §1
# [29] = biological target: Neu5Ac(a2-6)Gal(b1-4)GlcNAc(b1-2)Man(a1-6)[Man(a1-3)]Man(b1-4)GlcNAc(b1-4)GlcNAc
# Summary of the method: as §1
# [30] = biological target: Neu5Ac(a2-6)Gal(b1-4)GlcNAc(b1-3)Gal(b1-3)GlcNAc
# Summary of the method: as §1
# [31] = biological target: Neu5Ac(a2-6)Gal(b1-4)GlcNAc(b1-3)Gal(b1-4)GlcNAc(b1-3)Gal(b1-4)GlcNAc
# Summary of the method: as §1
# [32] = biological target: Neu5Ac(a2-6)Gal(b1-4)GlcNAc(b1-3)Gal(b1-4)GlcNAc(b1-3)GalNAc
# Summary of the method: as §1
# [33] = biological target: Neu5Ac(a2-6)Gal(b1-4)GlcNAc(b1-3)GalNAc
# Summary of the method: as §1
# [34] = biological target: Neu5Ac(a2-6)Gal(b1-4)GlcNAc(b1-6)[Gal(b1-3)GlcNAc(b1-3)]Gal(b1-4)Glc
# Summary of the method: as §1
# [35] = biological target: Neu5Ac(a2-6)GalNAc(b1-4)GlcNAc
# Summary of the method: as §1
# [36] = biological target: Neu5Ac(a2-8)Neu5Ac(a2-3)Gal(b1-3)GalNAc(b1-4)[Neu5Ac(a2-3)]Gal(b1-4)Glc
# Summary of the method: as §1
# [37] = biological target: Neu5Ac(a2-8)Neu5Ac(a2-3)[GalNAc(b1-4)]Gal(b1-4)Glc
# Summary of the method: as §1
# [38] = biological target: Neu5Ac(a2-8)Neu5Ac(a2-8)Neu5Ac
# Summary of the method: as §1
# Neu5Gc(a2-6)GalNAc = biological target: Neu5Gc(a2-6)GalNAc
# Summary of the method: as §1
binder,measurement,setting,value
B1,glycan array binding signal (z-score),[1],0.946
same,glycan array binding signal (z-score),[2],-0.262
same,glycan array binding signal (z-score),[3],3.08
same,glycan array binding signal (z-score),[4],0.713
same,glycan array binding signal (z-score),[5],2.22
same,glycan array binding signal (z-score),[6],-0.239
same,glycan array binding signal (z-score),[7],0.611
same,glycan array binding signal (z-score),[8],3.21
same,glycan array binding signal (z-score),Gal(b1-3)GlcNAc(b1-2)Man,0.702
same,glycan array binding signal (z-score),[9],1.01
same,glycan array binding signal (z-score),Gal(b1-3)GlcNAc6S,1.42
same,glycan array binding signal (z-score),[10],-0.203
same,glycan array binding signal (z-score),Gal(b1-4)Glc6S,0.095
same,glycan array binding signal (z-score),Gal(b1-4)GlcNAc(b1-2)Man,1.11
same,glycan array binding signal (z-score),[11],-0.969
same,glycan array binding signal (z-score),[12],2.27
same,glycan array binding signal (z-score),[13],-0.557
same,glycan array binding signal (z-score),[14],0.258
same,glycan array binding signal (z-score),[15],2.66
same,glycan array binding signal (z-score),Gal4S6S(b1-4)GlcNAc,-0.245
same,glycan array binding signal (z-score),Gal6S(b1-3)GlcNAc6S,4.14
same,glycan array binding signal (z-score),[16],-0.804
same,glycan array binding signal (z-score),GalNAc4S6S(b1-4)GlcNAc,2.6
same,glycan array binding signal (z-score),Glc(a1-4)Glc,-0.811
same,glycan array binding signal (z-score),Glc(b1-6)Glc,-1.38
same,glycan array binding signal (z-score),GlcA(b1-3)Gal,-1.49
same,glycan array binding signal (z-score),[17],-1.15
same,glycan array binding signal (z-score),[18],1.26
same,glycan array binding signal (z-score),Kdn(a2-6)Gal(b1-4)GlcNAc,0.671
same,glycan array binding signal (z-score),[19],0.733
same,glycan array binding signal (z-score),[20],-0.367
same,glycan array binding signal (z-score),[21],2.25
same,glycan array binding signal (z-score),[22],-0.185
same,glycan array binding signal (z-score),[23],0.192
same,glycan array binding signal (z-score),[24],-0.422
same,glycan array binding signal (z-score),[25],3.83
same,glycan array binding signal (z-score),[26],0.062
same,glycan array binding signal (z-score),[27],0.343
same,glycan array binding signal (z-score),[28],2.29
same,glycan array binding signal (z-score),Neu5Ac(a2-3)GalNAc,-0.098
same,glycan array binding signal (z-score),[29],-0.347
same,glycan array binding signal (z-score),[30],0.4
same,glycan array binding signal (z-score),[31],0.398
same,glycan array binding signal (z-score),[32],0.528
same,glycan array binding signal (z-score),[33],0.678
same,glycan array binding signal (z-score),[34],0.339
same,glycan array binding signal (z-score),[35],0.235
same,glycan array binding signal (z-score),[36],-0.561
same,glycan array binding signal (z-score),[37],-0.005
same,glycan array binding signal (z-score),[38],-0.561
same,glycan array binding signal (z-score),Neu5Gc(a2-6)GalNAc,2.46
